Here are results for 7 compounds from PubChem BioAssay (EPA / NIEHS).

Active and inactive are the calls of the source. Rule for the calls: active = hit-call score of the fitted dose curve at least 0.9, where 1 is the maximum; inactive = score below 0.9.

Test [1] can be described thus: ATG_CRE_CIS: Attagene CIS-FACTORIAL HepG2 Assay for human cAMP Responsive Element (CRE) binding protein 3 (AID 2282926). To be noted: HepG2 CRE cis-reporter, Attagene multiplexed mRNA; actives raise or lower the signal. The procedure, abridged:
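Capillary electrophoresis of 6-FAM-labelled, HpaI-digested PCR products quantified reporter transcripts. These came from HepG2 transiently transfected with cis-element reporters and exposed to test chemicals for 24 hours, with DMSO defining baseline activity.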

For test [2], the target named is CCAAT/enhancer-binding protein beta (Homo sapiens) (UniProt P17676). In words: ATG_C_EBP_CIS: Attagene CIS-FACTORIAL HepG2 Assay for human CCAAT/Enhancer Binding Protein (C/EBP) beta (AID 2282927). Particulars: HepG2 Attagene cis-factorial transcription factor reporter; actives raise or lower the signal. The procedure, abridged:
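Following a 24 h incubation with test chemical, transfected HepG2 cells yielded RNA whose reporter transcripts were quantified by RT-PCR and fluorescent capillary electrophoresis, with DMSO serving as baseline for bidirectional fitting.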

Test [3] has as its target Aryl hydrocarbon receptor (Homo sapiens) (UniProt P35869). The experiment in a line: ATG_Ahr_CIS: Attagene CIS-FACTORIAL HepG2 Assay for human Aryl Hydrocarbon Receptor (Ahr) (AID 2282930). Particulars: HepG2 AhR cis-factorial reporter transcription; actives raise or lower the signal. The procedure, abridged:
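Values derive from bidirectional fitting against DMSO negative control. Underlying signal: cis-element reporter mRNA in transiently transfected HepG2, harvested 24 h post-dose and measured by RT-PCR plus capillary electrophoresis.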

The nature of test [4]: ATG_AP_1_CIS: Attagene CIS-FACTORIAL HepG2 Assay for human Activator Protein 1 (AP-1) (AID 2282931). Particulars: HepG2 Attagene cis-factorial AP-1 reporter mRNA; actives raise or lower the signal. The procedure, abridged:
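Fluorescence of labelled PCR fragments separated by capillary electrophoresis gives reporter mRNA levels. HepG2 with transfected cis-regulated reporter units, 24 h exposure; DMSO serves as baseline for bidirectional curve fits.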

A short description of test [5]: ATG_E_Box_CIS: Attagene CIS-FACTORIAL HepG2 Assay for human Enhancer Box (E-box) (AID 2282936). To be noted: HepG2 E-box cis-reporter transcription, actives raise or lower the signal. The procedure, abridged:
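Endogenous transcription factor activity was sensed in human HepG2 liver cells through transfected cis-promoter reporter units. After 24 h of dosing, total RNA was reverse-transcribed and reporter cDNA resolved by capillary electrophoresis.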

Test [6] is described as follows: ATG_GLI_CIS: Attagene CIS-FACTORIAL HepG2 Assay for human Zinc Finger Protein GLI1 (AID 2282945). To be noted: HepG2, Attagene cis-factorial reporter mRNA, GLI element; actives raise or lower the signal. The procedure, abridged:
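HepG2 cells transiently transfected with cis-promoter multiplexed reporter units report endogenous transcription factor activity. After 24 h chemical exposure, reporter mRNA was quantified by RT-PCR, 6-FAM labelling, HpaI digestion and capillary electrophoresis, with bidirectional fitting against DMSO.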

Test [7] can be described thus: ATG_M_06_CIS: Attagene CIS-FACTORIAL HepG2 Assay for M06 Transcription Factor (Internal Marker) (AID 2282950). Particulars: HepG2 Attagene CIS-FACTORIAL M06 internal marker reporter; actives raise or lower the signal. The procedure, abridged:
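Steps: transfect HepG2 with multiplexed cis-element reporter constructs; dose chemical 24 h; extract RNA with DNase treatment; reverse-transcribe, PCR-amplify, 6-FAM label, HpaI digest; separate fragments by capillary electrophoresis. Activity fitted both directions versus DMSO.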

Test [8] deals with Hypoxia-inducible factor 1-alpha (Homo sapiens) (UniProt Q16665). In words: ATG_HIF1a_CIS: Attagene CIS-FACTORIAL HepG2 Assay for human Hypoxia Inducible Factor 1 (HIF1A) (AID 2282951). To be noted: HepG2 Attagene cis-factorial HIF1a reporter transcription; actives raise or lower the signal. The procedure, abridged: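 HepG2, transient cis-reporter library, 24 h dosing. RNA → RT (oligo dT) → PCR → 6-FAM primer extension → HpaI → CE. Bidirectional curve fit vs DMSO.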
Sequence of Hypoxia-inducible factor 1-alpha (Homo sapiens) (Q16665 whole entry, looked up): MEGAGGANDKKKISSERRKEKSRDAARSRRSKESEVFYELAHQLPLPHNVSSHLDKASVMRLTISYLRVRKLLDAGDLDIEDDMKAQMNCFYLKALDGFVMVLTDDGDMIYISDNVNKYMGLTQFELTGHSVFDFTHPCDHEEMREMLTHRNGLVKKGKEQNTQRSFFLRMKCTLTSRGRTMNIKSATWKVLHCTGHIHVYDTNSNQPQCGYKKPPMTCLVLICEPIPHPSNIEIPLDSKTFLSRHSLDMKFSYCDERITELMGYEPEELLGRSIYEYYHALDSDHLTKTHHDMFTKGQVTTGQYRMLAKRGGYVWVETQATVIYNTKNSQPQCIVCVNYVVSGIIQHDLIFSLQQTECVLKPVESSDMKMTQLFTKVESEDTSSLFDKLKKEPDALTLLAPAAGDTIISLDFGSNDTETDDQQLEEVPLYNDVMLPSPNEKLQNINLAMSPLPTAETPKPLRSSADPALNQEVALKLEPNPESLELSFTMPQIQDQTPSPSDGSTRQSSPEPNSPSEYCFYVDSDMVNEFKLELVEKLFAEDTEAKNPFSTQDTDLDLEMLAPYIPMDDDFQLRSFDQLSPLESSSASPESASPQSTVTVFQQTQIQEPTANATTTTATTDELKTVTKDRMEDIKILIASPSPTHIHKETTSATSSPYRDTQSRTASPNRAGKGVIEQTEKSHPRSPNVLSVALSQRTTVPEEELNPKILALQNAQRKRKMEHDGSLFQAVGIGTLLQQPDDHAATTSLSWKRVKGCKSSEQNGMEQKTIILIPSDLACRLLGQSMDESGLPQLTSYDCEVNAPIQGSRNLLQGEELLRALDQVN

The target in test [9] is Hepatocyte nuclear factor 6 (Homo sapiens) (UniProt Q9UBC0). The experiment in a line: ATG_HNF6_CIS: Attagene CIS-FACTORIAL HepG2 Assay for human Hepatocyte Nuclear Factor 6 (HNF6) (AID 2282952). To be noted: HepG2 Attagene cis-factorial HNF6 reporter transcription; actives raise or lower the signal. The procedure, abridged:
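Activity values derive from bidirectional fitting against DMSO of reporter mRNA levels, measured by capillary electrophoresis of labelled RT-PCR products from HepG2 cells exposed 24 h.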

The nature of test [10]: ATG_TA_CIS: Attagene CIS-FACTORIAL HepG2 Assay for human TA Basal Promoter (AID 2282964). Particulars: HepG2 Attagene CIS-factorial TA basal promoter reporter; actives raise or lower the signal. The procedure, abridged: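 Steps: transfect HepG2 with MRTUs; dose 24 h; isolate RNA, DNase-treat, reverse-transcribe; PCR and FAM-label reporter cDNA; digest with HpaI 2h at 37 C; run capillary electrophoresis. Activity fitted both directions against DMSO.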

A short description of test [11]: ATG_VDRE_CIS: Attagene CIS-FACTORIAL HepG2 Assay for human Vitamin D Receptor Element (VDRE) (AID 2282968). Particulars: HepG2 VDRE cis-reporter transcription, actives raise or lower the signal. The procedure, abridged: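 Steps: transfect HepG2 with multiple reporter transcription units; dose chemicals 24 h; isolate RNA; RT-PCR; label with 6-FAM primer extension; HpaI digest; capillary electrophoresis. Curves fitted both directions against DMSO.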

For test [12], the target named is X-box-binding protein 1 (Homo sapiens) (UniProt P17861). The experiment in a line: ATG_Xbp1_CIS: Attagene CIS-FACTORIAL HepG2 Assay for human X-box Binding Protein 1 (XBP1) (AID 2282972). Particulars: HepG2 XBP1 cis-element reporter, Attagene multiplex; actives raise or lower the signal. The procedure, abridged: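 Changes in reporter transcript abundance, read by RT-PCR and capillary electrophoresis, reflect endogenous transcription factor activity. Transfected HepG2 cells received compound for 24 hours; DMSO defined baseline for bidirectional analysis.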
Sequence of X-box-binding protein 1 (Homo sapiens) (P17861 whole entry, looked up): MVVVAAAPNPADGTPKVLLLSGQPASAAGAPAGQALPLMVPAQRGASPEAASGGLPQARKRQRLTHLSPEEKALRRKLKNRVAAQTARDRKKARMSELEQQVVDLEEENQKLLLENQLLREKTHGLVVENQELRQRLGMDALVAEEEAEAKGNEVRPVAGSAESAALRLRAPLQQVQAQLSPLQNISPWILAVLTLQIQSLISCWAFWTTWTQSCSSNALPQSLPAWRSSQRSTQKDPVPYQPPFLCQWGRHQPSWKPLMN

For test [13], the target named is Myc proto-oncogene protein (Homo sapiens) (UniProt P01106). The experiment in a line: ATG_Myc_CIS: Attagene CIS-FACTORIAL HepG2 Assay for human Myelocytomatosis (Myc) Proto-Oncogene Transcription Factor (AID 2282990). Particulars: HepG2, Attagene cis-reporter transcription factor activity; actives raise or lower the signal. The procedure, abridged: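 Multiplexed cis-reporter transcription in HepG2 cells after 24 h chemical treatment. Reporter mRNA measured by RT-PCR and capillary electrophoresis fluorescence; activity fitted bidirectionally against DMSO control.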
Sequence of Myc proto-oncogene protein (Homo sapiens) (P01106 whole entry, looked up): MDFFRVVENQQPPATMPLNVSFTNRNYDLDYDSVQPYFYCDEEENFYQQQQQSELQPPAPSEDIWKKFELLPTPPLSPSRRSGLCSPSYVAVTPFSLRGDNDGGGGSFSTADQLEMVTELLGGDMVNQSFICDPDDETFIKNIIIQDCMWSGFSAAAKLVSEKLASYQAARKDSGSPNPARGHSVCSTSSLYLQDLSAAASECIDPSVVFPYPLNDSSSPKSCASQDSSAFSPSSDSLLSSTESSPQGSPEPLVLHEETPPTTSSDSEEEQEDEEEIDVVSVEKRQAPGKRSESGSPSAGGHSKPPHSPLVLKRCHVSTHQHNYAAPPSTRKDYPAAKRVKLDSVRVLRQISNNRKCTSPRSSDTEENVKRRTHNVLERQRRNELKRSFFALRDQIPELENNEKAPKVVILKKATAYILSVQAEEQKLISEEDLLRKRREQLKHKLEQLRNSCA

Test [14] in a line: ATG_NRF2_ARE_CIS: Attagene CIS-FACTORIAL HepG2 Assay for human Nuclear Factor Erythroid 2 Related Factor 2 (NFR2) response to Antioxidant Response Elements (ARE) (AID 2282992). To be noted: HepG2 Attagene ARE/NRF2 reporter, transcription factor activity; actives raise or lower the signal. The procedure, abridged:
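Using transiently transfected HepG2 cells exposed for 24 h, reporter mRNA levels were determined by RT-PCR with fluorescent primer extension and capillary electrophoresis, analysed for gain or loss of signal against DMSO.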

The nature of test [15]: ATG_Oct_MLP_CIS: Attagene CIS-FACTORIAL HepG2 Assay for human Octamer-Binding Transcription Factor (Oct) (AID 2282993). To be noted: HepG2 Attagene cis-factorial Oct reporter, mRNA; actives raise or lower the signal. The procedure, abridged:
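Multiplexed cis-reporter assay in human liver HepG2 cells, 24 h incubation. Reporter RNA amplified and labelled, then resolved by capillary electrophoresis; DMSO serves as negative control and baseline.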

The target in test [16] is Cellular tumor antigen p53 (Homo sapiens) (UniProt P04637). In words: ATG_p53_CIS: Attagene CIS-FACTORIAL HepG2 Assay for human p53 Transcription Factor (AID 2282994). To be noted: HepG2 p53 cis-element reporter, Attagene mRNA; actives raise or lower the signal. The procedure, abridged:
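In HepG2 cells, reporter transcription units under cis-regulatory promoters were transiently introduced. Following 24 h treatment, RNA was processed to labelled, digested cDNA fragments read by capillary electrophoresis; fitting was bidirectional versus DMSO.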

The target in test [17] is Heat shock factor protein 1 (Homo sapiens) (UniProt Q00613). The experiment in a line: ATG_HSE_CIS: Attagene CIS-FACTORIAL HepG2 Assay for human Heat Shock Transcription Factor 1 (HSE) (AID 2282953). To be noted: HepG2 HSE cis-reporter, Attagene RNA transcription; actives raise or lower the signal. The procedure, abridged: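 Cells were transfected with cis-element-driven reporter constructs, dosed for 24 h, then total RNA was reverse-transcribed and reporter cDNA amplified, FAM-labelled and digested with HpaI. Fragments were resolved by capillary electrophoresis; gain or loss was fitted against DMSO.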
Sequence of Heat shock factor protein 1 (Homo sapiens) (Q00613 whole entry, looked up, the tested form may be a part): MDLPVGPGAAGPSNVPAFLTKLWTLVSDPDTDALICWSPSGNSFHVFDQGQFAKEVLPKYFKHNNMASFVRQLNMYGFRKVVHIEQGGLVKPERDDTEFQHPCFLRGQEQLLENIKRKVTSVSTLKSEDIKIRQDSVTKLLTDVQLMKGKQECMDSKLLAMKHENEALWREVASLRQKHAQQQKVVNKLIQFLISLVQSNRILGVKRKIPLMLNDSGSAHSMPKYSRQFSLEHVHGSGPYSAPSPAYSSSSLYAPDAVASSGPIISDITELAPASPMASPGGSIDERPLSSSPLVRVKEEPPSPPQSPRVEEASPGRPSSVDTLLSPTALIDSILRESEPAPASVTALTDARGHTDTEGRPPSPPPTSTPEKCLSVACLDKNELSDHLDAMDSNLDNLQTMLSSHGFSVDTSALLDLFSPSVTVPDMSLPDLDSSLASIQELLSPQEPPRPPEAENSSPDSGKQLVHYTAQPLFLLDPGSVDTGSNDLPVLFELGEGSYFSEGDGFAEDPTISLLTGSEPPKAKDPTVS

A short description of test [18]: ATG_BRE_CIS: Attagene CIS-FACTORIAL HepG2 Assay for human Bone Morphogenetic Protein (BMP) Response Element (BRE) (AID 2282933). To be noted: HepG2 BMP response element reporter, Attagene transcription factor profiling; actives raise or lower the signal. The procedure, abridged: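 Endogenous transcription factor activity at a BMP response element was monitored in transfected HepG2 cells 24 h after dosing. Fluorescent RT-PCR products were resolved by capillary electrophoresis, and activity was fitted in both directions versus DMSO.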

The nature of test [19]: ATG_M_19_CIS: Attagene CIS-FACTORIAL HepG2 Assay for M19 Transcription Factor (Internal Marker) (AID 2282939). Particulars: HepG2 Attagene CIS-FACTORIAL M19 internal marker reporter; actives raise or lower the signal. The procedure, abridged:
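Background-control endpoint from a multiplexed HepG2 reporter panel. Cells carrying cis-regulated reporter constructs are treated 24 h, then reporter transcripts are amplified, fluorescently labelled and sized by capillary electrophoresis. DMSO defines baseline.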

In test [20] the target is Nuclear respiratory factor 1 (Homo sapiens) (UniProt Q16656). The experiment in a line: ATG_NRF1_CIS: Attagene CIS-FACTORIAL HepG2 Assay for human Nuclear Respiratory Factor 1 (NRF1) Orphan Gene (AID 2282987). To be noted: HepG2 NRF1 cis-element reporter, Attagene multiplex; actives raise or lower the signal. The procedure, abridged: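 Human hepatoma HepG2 cells carrying transfected promoter-regulated reporter units were incubated with test chemicals for 24 h. Reporter transcripts were measured by RT-PCR plus capillary electrophoresis, and endpoints derived by bidirectional fitting with DMSO as baseline.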
Sequence of Nuclear respiratory factor 1 (Homo sapiens) (Q16656 whole entry, looked up): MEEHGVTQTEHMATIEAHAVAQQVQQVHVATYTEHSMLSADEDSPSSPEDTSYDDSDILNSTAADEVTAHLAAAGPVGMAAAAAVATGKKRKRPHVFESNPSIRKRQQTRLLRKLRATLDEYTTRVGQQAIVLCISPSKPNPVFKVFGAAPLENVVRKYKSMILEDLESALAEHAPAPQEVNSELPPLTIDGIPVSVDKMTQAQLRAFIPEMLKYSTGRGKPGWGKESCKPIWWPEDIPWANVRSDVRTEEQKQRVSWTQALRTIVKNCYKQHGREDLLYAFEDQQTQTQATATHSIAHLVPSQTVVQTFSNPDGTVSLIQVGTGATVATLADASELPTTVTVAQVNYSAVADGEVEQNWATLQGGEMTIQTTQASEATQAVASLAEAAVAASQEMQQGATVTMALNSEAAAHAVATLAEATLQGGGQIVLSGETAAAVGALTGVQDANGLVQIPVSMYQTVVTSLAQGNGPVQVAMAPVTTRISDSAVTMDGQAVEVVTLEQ

Sequence of Hepatocyte nuclear factor 6 (Homo sapiens) (Q9UBC0 whole entry, looked up): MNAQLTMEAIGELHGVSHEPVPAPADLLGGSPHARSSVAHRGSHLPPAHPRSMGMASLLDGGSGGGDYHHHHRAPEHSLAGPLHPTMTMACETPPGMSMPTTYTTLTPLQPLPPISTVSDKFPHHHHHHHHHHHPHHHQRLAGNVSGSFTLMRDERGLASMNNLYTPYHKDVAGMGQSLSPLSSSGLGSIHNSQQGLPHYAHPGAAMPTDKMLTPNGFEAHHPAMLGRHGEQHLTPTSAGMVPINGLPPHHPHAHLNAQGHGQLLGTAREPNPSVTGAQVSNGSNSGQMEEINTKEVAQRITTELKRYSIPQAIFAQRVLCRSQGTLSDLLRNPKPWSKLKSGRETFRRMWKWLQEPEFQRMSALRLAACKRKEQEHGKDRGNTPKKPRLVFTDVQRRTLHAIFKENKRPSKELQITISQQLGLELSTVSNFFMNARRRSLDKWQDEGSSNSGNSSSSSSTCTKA
Sequence of Cellular tumor antigen p53 (Homo sapiens) (P04637 whole entry, looked up, the tested form may be a part): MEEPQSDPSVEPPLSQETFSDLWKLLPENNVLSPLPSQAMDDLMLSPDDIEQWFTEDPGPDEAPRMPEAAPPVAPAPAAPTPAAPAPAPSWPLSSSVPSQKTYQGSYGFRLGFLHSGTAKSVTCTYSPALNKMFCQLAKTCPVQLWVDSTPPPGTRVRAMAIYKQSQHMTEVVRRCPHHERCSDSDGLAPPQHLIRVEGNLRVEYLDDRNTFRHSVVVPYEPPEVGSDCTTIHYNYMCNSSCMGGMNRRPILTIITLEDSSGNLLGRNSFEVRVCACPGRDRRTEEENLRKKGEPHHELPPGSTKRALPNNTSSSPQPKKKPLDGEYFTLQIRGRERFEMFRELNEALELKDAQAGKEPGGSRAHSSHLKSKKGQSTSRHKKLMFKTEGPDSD
Sequence of Aryl hydrocarbon receptor (Homo sapiens) (P35869 whole entry, looked up): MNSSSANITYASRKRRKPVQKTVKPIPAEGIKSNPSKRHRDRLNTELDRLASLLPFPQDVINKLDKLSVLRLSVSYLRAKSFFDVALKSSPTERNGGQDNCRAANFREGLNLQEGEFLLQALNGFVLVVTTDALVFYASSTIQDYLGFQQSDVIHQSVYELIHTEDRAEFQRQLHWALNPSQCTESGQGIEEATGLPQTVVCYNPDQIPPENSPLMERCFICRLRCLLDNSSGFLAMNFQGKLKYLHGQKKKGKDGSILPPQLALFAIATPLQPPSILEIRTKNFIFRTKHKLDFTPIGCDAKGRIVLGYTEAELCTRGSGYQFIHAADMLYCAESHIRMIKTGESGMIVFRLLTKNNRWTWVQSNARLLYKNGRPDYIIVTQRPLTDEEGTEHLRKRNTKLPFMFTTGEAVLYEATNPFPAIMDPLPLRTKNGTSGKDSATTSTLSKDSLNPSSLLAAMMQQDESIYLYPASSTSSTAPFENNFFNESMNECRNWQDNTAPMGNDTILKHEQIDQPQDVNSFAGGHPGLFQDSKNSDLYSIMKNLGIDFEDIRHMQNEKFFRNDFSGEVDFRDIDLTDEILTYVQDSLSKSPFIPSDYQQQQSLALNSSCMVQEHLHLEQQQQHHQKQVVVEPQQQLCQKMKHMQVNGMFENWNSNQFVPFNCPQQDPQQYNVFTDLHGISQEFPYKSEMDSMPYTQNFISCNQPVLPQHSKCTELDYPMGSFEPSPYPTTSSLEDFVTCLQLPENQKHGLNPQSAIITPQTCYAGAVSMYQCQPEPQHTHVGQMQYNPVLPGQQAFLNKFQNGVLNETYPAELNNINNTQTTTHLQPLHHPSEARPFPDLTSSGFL
Sequence of CCAAT/enhancer-binding protein beta (Homo sapiens) (P17676 whole entry, looked up): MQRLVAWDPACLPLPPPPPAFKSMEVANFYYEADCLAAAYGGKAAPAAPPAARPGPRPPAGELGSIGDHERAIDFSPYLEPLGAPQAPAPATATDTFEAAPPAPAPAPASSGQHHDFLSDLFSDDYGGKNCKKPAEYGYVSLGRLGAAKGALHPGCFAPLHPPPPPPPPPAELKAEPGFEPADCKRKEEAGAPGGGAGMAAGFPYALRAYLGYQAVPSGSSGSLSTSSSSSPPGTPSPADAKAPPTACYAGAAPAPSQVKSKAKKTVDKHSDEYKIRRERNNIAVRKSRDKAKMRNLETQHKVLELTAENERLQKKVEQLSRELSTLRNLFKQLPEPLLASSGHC

On to `Cc1ccc(OP(=O)(Oc2ccc(C)cc2)Oc2ccc(C)cc2)cc1` (tested in a mixture with another compound), for which the call in test [1], in test [2], in [3], in test [4], in test [5] and in [6] was inactive. In addition, the compound was called inactive in test [7], in test [8], in test [9], in test [10], in [12] and in [13]. Further, the compound was called inactive in test [14], in test [15] and in test [16]. Moreover, the half-maximal activity concentration (AC50) in [11] is 2.35 µM (active).
`O=C1Nc2ccc(Cl)cc2C(c2ccccc2)=NC1O` (stereo unspecified): the compound was classed as inactive in [1], in test [2], in test [3], in test [5], in [6] and in test [7]. The result in test [8], in test [17], in test [10], in [11], in test [12] and in test [13] was inactive. Moreover, the compound was classed as inactive in test [15] and in test [16].
Regarding `CC1(C)[C@H](C(=O)O[C@H](C#N)c2cccc(Oc3ccccc3)c2)[C@@H]1C=C(Br)Br`, the outcome in test [1], in [2], in test [3], in [18], in [5] and in test [19] was inactive. Further, the outcome in test [6], in [7], in test [8], in test [9], in test [17] and in test [10] was inactive. In addition, the result in test [12], in test [20], in test [13], in test [14], in test [15] and in test [16] was inactive.
As for `CCC(C)c1cc([N+](=O)[O-])cc([N+](=O)[O-])c1OC(=O)C=C(C)C` (stereo unspecified), the compound was called inactive in test [1], in test [3], in test [19], in test [7], in test [8] and in [9]. The result in [20] and in test [13] was inactive. Also, the half-maximal activity concentration (AC50) is 100 µM (active) in [2]; 25.8 µM (active) in test [17]; 0.86 µM (active) in test [11]; 27.2 µM (active) in test [12]; 3.47 µM (active) in test [14]; 25.8 µM (active) in test [15]. Besides, the concentration at half-maximal activity (AC50) in test [16] is 48.3 µM (active).
As for `O=c1c2ccccc2c(=O)c2c1cc(Cl)c1[nH]c3c([nH]c12)c(Cl)cc1c(=O)c2ccccc2c(=O)c13`, the result in [1], in test [2], in test [5], in [19], in [6] and in [7] was inactive. The result in test [8], in test [9], in [17], in test [10], in test [11] and in test [12] was inactive. The call in test [20], in test [13], in test [14], in [15] and in test [16] was inactive. Also, in [3], the concentration at half-maximal activity (AC50) is 33.6 µM (active).
As to `Nc1ccc(-c2ccc(N)c(N)c2)cc1N`, the call in test [1], in test [2], in test [3], in test [18], in test [5] and in [19] was inactive. Besides, the result in test [6], in test [7], in [8], in test [9], in [17] and in test [10] was inactive. Besides, the call in test [11], in [12], in [20], in test [13] and in [15] was inactive. In addition, in test [14], the half-maximal activity concentration (AC50) is 14 µM (active).
For `Cc1ccc(C)c2ccccc12`, the call in [1], in test [2], in test [4], in test [5], in [19] and in [6] was inactive. Besides, the result in [7], in test [8], in test [9], in test [17], in test [10] and in [11] was inactive. Moreover, the compound was classed as inactive in test [12], in test [13], in test [14] and in test [15]. In addition, in test [3], the concentration at half-maximal activity (AC50) was 27.7 µM (active).
